Test results: the supplement of paper PMC4022240
± gives the standard deviation.

Key:
Assay in all cases: peptide microarray binding signal (635 nm), min-max normalized on array (fraction of array maximum); higher = stronger binding
Settings in all cases: peptide region: H3 20-32
[1] = molecular target: T1, HaloTag-ATRX ADD domain (163-292)
T1 chain: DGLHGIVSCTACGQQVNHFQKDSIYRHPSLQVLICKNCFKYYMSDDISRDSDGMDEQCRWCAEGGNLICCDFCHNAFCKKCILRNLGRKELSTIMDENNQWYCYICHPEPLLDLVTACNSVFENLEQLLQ
Outline: (§1)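 Histone 13-mer peptide–cellulose conjugates were printed in triplicate on nitrocellulose with a Cy3 tracer, then blocked overnight at 4°C. Arrays were probed for 1 h at 4°C with biotin-labelled HaloTag reader fusions (10 nM to 1 μM) plus streptavidin-Alexa Fluor 647, or with rabbit histone antibodies (1:10,000 to 1:2,000) plus anti-rabbit Alexa 647. An Axon GenePix 4000B scanned 635 nm for signal and 532 nm for misprints. Binding signal is the triplicate-spot mean intensity, min-max scaled per library.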

[2] = molecular target: HaloTag-ING2 PHD (mouse Ing2 200-280)
Outline: as §1

[3] = molecular target: anti-H3K4me3 antibody ab8580
Outline: as §1

[4] = molecular target: anti-H3K9me3 antibody ab8898
Outline: as §1

[5] = peptide modifications: H3R26me2s H3K27me2, binder concentration: 1:2,000 dilution
[6] = peptide modifications: H3R26me2s H3K27me2, binder concentration: 1:10,000 dilution
[7] = peptide modifications: H3R26me2s H3K27me3, binder concentration: 1:2,000 dilution
[8] = peptide modifications: H3R26me2s H3K27me3, binder concentration: 1:10,000 dilution
[9] = peptide modifications: H3R26me2s, binder concentration: 1:2,000 dilution
[10] = peptide modifications: H3R26me2s, binder concentration: 1:10,000 dilution
[11] = peptide modifications: H3S28ph, binder concentration: 1:2,000 dilution
[12] = peptide modifications: H3S28ph, binder concentration: 1:10,000 dilution
[13] = peptide modifications: H3T22ph H3K23ac, binder concentration: 1:2,000 dilution
[14] = peptide modifications: H3T22ph H3K23ac, binder concentration: 1:10,000 dilution

LATKAARKSAPAT [H3 20-32 L A T K A A Rme2s Kme2 S A P A T]
peptide microarray binding signal ([1]; peptide modifications: H3R26me2s H3K27me2, binder concentration: 50 nM): 0.00351 ± 3.8e-05
peptide microarray binding signal ([1]; peptide modifications: H3R26me2s H3K27me2, binder concentration: 500 nM): 0.00129 ± 2.1e-05
peptide microarray binding signal ([2]; peptide modifications: H3R26me2s H3K27me2, binder concentration: 10 nM): 0.003342 ± 1.8e-05
peptide microarray binding signal ([2]; peptide modifications: H3R26me2s H3K27me2, binder concentration: 100 nM): 0.00312 ± 7.5e-05
peptide microarray binding signal [3, 5]: 0.00128 ± 2e-05
peptide microarray binding signal [3, 6]: 0.00114 ± 2.3e-05
peptide microarray binding signal [4, 5]: 0.000725 ± 1.1e-05
peptide microarray binding signal [4, 6]: 0.000865 ± 9e-06

LATKAARKSAPAT [H3 20-32 L A T K A A Rme2s Kme3 S A P A T]
peptide microarray binding signal ([1]; peptide modifications: H3R26me2s H3K27me3, binder concentration: 50 nM): 0.00342 ± 5.6e-05
peptide microarray binding signal ([1]; peptide modifications: H3R26me2s H3K27me3, binder concentration: 500 nM): 0.003095 ± 2.4e-05
peptide microarray binding signal ([2]; peptide modifications: H3R26me2s H3K27me3, binder concentration: 10 nM): 0.00889 ± 0.00023
peptide microarray binding signal ([2]; peptide modifications: H3R26me2s H3K27me3, binder concentration: 100 nM): 0.00808 ± 0.00038
peptide microarray binding signal [3, 7]: 0.0443 ± 0.0026
peptide microarray binding signal [3, 8]: 0.0353 ± 0.0044
peptide microarray binding signal [4, 7]: 0.082 ± 0.006
peptide microarray binding signal [4, 8]: 0.0554 ± 0.0085

LATKAARKSAPAT [H3 20-32 L A T K A A Rme2s K S A P A T]
peptide microarray binding signal ([1]; peptide modifications: H3R26me2s, binder concentration: 50 nM): 0.00668 ± 0.00025
peptide microarray binding signal ([1]; peptide modifications: H3R26me2s, binder concentration: 500 nM): 0.01295 ± 0.0001
peptide microarray binding signal ([2]; peptide modifications: H3R26me2s, binder concentration: 10 nM): 0.0106 ± 0.00025
peptide microarray binding signal ([2]; peptide modifications: H3R26me2s, binder concentration: 100 nM): 0.0116 ± 0.00039
peptide microarray binding signal [3, 9]: 0.00451 ± 0.00012
peptide microarray binding signal [3, 10]: 0.00479 ± 0.00014
peptide microarray binding signal [4, 9]: 0.0047 ± 0.00025
peptide microarray binding signal [4, 10]: 0.00329 ± 9.9e-05

LATKAARKSAPAT [H3 20-32 L A T K A A R K Sph A P A T]
peptide microarray binding signal ([1]; peptide modifications: H3S28ph, binder concentration: 50 nM): 0.013 ± 0.00031
peptide microarray binding signal ([1]; peptide modifications: H3S28ph, binder concentration: 500 nM): 0.00843 ± 0.0004
peptide microarray binding signal ([2]; peptide modifications: H3S28ph, binder concentration: 10 nM): 0.01074 ± 4.2e-05
peptide microarray binding signal ([2]; peptide modifications: H3S28ph, binder concentration: 100 nM): 0.0104 ± 0.00034
peptide microarray binding signal [3, 11]: 0.001057 ± 8.9e-06
peptide microarray binding signal [3, 12]: 0.00126
peptide microarray binding signal [4, 11]: 0.00116 ± 2.3e-05
peptide microarray binding signal [4, 12]: 0.00144 ± 2.8e-05

LATKAARKSAPAT [H3 20-32 L A Tph Kac A A R K S A P A T]
peptide microarray binding signal ([1]; peptide modifications: H3T22ph H3K23ac, binder concentration: 50 nM): 0.00602 ± 0.00043
peptide microarray binding signal ([1]; peptide modifications: H3T22ph H3K23ac, binder concentration: 500 nM): 0.0111 ± 0.0014
peptide microarray binding signal ([2]; peptide modifications: H3T22ph H3K23ac, binder concentration: 10 nM): 0.0199 ± 0.0011
peptide microarray binding signal ([2]; peptide modifications: H3T22ph H3K23ac, binder concentration: 100 nM): 0.0259 ± 0.00072
peptide microarray binding signal [3, 13]: 0.00476 ± 0.00081
peptide microarray binding signal [3, 14]: 0.00616 ± 0.00082
peptide microarray binding signal [4, 13]: 0.00257 ± 0.00028
peptide microarray binding signal [4, 14]: 0.00202
